# Key:
# [1] = target: T1, Mitogen-activated protein kinase kinase kinase 7 (Homo sapiens) (UniProt O43318); conditions: at 10 µM
# T1 sequence (whole entry): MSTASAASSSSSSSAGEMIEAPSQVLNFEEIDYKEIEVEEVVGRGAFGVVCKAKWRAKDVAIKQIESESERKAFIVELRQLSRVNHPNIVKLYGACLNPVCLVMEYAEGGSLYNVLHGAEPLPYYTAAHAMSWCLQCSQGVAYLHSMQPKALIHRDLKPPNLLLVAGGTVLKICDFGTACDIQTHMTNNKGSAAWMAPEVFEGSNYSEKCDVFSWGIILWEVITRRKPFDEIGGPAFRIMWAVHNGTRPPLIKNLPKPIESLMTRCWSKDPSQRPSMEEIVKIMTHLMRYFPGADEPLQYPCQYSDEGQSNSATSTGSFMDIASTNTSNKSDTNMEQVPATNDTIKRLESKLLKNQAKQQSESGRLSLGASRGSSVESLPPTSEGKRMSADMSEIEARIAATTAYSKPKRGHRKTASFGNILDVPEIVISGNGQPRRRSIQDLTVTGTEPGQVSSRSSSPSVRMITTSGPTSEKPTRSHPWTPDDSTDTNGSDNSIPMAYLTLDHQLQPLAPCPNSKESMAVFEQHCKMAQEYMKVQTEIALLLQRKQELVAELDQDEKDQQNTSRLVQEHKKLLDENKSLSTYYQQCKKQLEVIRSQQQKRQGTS
# [2] = target: T2, Serine/threonine-protein kinase TAO1 (Homo sapiens) (UniProt Q7L7X3); conditions: at 1 µM
# T2 sequence (whole entry): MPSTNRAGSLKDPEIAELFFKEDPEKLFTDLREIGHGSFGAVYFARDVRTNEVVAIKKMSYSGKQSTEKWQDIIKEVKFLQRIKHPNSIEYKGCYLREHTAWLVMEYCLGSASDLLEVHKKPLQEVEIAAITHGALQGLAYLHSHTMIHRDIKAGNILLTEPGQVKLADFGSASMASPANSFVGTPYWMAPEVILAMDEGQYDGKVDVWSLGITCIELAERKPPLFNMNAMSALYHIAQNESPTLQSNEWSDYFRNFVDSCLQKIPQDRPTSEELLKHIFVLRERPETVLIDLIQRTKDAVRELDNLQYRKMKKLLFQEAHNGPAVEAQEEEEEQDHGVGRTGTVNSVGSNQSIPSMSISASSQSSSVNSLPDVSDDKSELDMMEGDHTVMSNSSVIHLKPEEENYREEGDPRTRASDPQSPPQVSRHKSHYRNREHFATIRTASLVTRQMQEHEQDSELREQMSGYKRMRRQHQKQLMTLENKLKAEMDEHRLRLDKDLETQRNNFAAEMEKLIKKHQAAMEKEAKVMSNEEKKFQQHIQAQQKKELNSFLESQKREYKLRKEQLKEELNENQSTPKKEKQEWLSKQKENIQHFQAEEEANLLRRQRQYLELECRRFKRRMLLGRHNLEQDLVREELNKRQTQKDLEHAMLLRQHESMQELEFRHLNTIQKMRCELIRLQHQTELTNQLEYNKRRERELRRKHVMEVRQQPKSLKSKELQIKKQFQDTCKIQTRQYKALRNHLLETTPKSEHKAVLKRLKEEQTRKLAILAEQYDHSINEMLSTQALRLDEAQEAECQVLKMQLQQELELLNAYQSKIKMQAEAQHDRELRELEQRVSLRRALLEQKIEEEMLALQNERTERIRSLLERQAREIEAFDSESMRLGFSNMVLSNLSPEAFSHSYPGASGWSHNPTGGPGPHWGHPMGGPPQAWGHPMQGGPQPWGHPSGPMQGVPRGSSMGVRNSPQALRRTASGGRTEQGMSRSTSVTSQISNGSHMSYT
# [3] = target: T2, Serine/threonine-protein kinase TAO1 (Homo sapiens); conditions: at 10 µM
# [4] = target: T3, Serine/threonine-protein kinase TAO2 (Homo sapiens) (UniProt Q9UL54); conditions: at 1 µM
# T3 sequence (whole entry): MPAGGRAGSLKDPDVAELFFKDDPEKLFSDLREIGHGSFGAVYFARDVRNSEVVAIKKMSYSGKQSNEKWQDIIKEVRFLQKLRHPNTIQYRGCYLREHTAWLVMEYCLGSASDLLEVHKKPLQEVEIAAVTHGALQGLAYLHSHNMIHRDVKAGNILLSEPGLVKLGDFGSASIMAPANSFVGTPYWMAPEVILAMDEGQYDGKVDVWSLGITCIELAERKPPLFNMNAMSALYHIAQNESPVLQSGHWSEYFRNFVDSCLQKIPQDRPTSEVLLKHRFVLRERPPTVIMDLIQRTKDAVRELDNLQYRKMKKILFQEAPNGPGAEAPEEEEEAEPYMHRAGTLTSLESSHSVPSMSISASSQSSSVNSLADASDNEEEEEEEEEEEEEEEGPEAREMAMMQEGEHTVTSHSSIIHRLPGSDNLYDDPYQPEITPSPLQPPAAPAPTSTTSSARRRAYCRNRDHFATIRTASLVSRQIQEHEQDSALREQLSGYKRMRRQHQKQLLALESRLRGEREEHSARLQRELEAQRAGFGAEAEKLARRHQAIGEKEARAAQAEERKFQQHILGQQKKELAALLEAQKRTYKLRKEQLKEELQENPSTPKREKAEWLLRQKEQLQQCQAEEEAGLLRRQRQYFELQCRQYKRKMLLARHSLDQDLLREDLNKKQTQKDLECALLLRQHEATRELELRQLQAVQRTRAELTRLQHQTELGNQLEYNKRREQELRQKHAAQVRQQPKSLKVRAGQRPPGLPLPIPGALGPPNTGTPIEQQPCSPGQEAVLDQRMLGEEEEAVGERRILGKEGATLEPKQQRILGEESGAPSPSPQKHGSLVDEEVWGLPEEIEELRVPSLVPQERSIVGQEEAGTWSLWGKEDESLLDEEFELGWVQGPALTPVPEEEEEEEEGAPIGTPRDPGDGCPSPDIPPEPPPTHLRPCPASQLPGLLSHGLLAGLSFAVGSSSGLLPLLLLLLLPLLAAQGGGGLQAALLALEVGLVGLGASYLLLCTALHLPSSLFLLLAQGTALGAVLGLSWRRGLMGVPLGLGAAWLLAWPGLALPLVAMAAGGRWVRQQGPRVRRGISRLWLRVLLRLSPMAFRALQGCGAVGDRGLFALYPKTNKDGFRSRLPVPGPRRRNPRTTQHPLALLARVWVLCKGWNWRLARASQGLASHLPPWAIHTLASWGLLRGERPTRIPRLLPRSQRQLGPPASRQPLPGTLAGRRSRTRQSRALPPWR
# [5] = target: T3, Serine/threonine-protein kinase TAO2 (Homo sapiens); conditions: at 10 µM
# [6] = target: T4, Serine/threonine-protein kinase TAO3 (Homo sapiens) (UniProt Q9H2K8); conditions: at 1 µM
# T4 sequence (whole entry): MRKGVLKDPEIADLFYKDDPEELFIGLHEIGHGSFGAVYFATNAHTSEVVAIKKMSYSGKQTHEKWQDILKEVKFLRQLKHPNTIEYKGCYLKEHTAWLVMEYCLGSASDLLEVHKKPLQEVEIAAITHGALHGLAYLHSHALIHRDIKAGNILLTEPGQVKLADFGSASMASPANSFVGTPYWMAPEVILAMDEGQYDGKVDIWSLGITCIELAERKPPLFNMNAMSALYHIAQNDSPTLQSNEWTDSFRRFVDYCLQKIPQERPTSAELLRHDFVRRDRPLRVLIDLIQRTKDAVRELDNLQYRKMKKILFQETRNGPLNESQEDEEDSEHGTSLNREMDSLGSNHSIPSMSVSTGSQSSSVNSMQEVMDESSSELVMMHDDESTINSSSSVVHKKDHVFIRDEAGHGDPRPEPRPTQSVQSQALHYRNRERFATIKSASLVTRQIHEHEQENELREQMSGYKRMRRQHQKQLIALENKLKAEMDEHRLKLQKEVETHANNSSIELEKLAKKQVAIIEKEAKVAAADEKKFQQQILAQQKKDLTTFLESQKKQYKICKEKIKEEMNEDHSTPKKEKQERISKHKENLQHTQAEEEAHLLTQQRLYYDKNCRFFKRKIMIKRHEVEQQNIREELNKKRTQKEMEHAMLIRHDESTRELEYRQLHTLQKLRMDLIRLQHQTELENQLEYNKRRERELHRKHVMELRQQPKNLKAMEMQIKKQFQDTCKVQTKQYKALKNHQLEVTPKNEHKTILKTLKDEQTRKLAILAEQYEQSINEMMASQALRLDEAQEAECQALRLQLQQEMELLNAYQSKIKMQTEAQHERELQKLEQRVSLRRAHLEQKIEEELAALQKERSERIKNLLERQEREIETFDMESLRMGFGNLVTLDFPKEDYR
# [7] = target: T4, Serine/threonine-protein kinase TAO3 (Homo sapiens); conditions: at 10 µM
# [8] = target: T5, Serine/threonine-protein kinase TBK1 (Homo sapiens) (UniProt Q9UHD2); conditions: at 1 µM
# T5 sequence (whole entry): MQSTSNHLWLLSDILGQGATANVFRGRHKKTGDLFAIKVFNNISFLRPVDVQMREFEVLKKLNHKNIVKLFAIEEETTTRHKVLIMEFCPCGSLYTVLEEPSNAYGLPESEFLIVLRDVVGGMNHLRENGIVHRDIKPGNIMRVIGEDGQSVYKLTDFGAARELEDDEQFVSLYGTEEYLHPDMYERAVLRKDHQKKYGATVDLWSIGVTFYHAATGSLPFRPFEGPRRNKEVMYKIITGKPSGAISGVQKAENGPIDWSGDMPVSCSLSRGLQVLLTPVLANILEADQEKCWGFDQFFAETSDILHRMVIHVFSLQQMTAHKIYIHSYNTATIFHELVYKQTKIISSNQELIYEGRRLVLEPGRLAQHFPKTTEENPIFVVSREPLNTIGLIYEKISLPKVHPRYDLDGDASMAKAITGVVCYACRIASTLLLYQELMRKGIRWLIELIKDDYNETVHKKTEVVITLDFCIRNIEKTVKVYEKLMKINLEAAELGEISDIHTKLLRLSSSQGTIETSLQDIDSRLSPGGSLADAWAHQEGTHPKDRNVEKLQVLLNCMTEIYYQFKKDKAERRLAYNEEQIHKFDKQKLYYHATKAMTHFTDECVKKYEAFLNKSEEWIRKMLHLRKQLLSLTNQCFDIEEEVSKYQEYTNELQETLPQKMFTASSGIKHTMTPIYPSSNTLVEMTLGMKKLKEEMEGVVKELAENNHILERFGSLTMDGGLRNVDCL
# [9] = target: T5, Serine/threonine-protein kinase TBK1 (Homo sapiens); conditions: at 10 µM
# [10] = target: T6, TGF-beta receptor type-1 (Homo sapiens) (UniProt P36897); conditions: at 1 µM
# T6 sequence (whole entry): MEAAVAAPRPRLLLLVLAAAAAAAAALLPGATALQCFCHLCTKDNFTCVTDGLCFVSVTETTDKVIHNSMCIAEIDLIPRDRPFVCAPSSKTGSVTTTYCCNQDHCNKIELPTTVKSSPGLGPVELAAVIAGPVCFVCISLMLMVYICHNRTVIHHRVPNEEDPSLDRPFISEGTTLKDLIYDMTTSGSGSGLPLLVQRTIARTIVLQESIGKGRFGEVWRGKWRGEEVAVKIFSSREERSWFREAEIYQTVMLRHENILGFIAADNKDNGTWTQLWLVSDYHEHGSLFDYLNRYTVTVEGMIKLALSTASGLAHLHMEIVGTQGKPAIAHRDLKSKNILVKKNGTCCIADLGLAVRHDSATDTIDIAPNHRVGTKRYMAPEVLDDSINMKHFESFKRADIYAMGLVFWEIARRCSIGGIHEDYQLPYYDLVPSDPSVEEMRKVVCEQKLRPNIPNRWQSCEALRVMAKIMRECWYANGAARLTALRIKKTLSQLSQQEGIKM
# [11] = target: T6, TGF-beta receptor type-1 (Homo sapiens); conditions: at 10 µM
# [12] = target: Insulin-like growth factor 1 receptor (Homo sapiens) (UniProt P08069); conditions: at 1 µM
# Insulin-like growth factor 1 receptor (Homo sapiens), sequence (P08069 31-736 limits assumed): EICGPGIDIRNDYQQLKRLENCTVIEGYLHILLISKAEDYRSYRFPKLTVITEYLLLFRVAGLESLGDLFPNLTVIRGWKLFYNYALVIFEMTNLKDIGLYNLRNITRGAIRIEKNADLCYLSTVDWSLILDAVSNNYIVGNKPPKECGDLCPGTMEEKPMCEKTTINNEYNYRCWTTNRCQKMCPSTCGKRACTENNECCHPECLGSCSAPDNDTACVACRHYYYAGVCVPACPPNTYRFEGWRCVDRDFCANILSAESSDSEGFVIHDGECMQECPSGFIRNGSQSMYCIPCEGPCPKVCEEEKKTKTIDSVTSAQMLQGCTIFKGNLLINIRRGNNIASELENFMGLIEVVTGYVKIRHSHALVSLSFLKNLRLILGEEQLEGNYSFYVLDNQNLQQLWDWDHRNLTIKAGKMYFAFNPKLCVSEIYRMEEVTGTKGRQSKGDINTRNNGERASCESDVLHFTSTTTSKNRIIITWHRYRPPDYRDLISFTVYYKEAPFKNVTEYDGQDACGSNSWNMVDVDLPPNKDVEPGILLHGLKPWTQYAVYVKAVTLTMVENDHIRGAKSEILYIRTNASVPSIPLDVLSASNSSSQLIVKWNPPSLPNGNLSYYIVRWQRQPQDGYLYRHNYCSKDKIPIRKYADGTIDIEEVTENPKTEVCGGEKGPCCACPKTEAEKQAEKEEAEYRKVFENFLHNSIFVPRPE
# Insulin-like growth factor 1 receptor (Homo sapiens), sequence (P08069 741-1367 limits assumed): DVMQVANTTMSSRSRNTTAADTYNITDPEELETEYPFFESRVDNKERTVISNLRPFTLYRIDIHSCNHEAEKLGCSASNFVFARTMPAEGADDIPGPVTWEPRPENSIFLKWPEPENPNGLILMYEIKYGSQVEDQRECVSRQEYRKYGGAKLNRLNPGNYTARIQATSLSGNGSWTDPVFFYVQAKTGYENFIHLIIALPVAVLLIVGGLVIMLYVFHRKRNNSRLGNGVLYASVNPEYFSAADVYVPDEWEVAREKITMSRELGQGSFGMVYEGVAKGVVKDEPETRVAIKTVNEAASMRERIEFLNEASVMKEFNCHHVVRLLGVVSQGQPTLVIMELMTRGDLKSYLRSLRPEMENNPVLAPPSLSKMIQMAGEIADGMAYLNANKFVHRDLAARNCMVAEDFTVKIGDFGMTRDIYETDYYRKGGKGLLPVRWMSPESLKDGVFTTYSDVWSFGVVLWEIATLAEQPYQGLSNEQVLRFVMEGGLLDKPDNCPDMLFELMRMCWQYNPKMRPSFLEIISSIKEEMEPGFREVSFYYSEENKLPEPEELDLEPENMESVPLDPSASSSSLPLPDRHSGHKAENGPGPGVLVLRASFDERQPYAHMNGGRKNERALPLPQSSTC
# [13] = target: Insulin-like growth factor 1 receptor (Homo sapiens) (UniProt P08069); conditions: at 10 µM
# [14] = target: T7, Inhibitor of nuclear factor kappa-B kinase subunit alpha (Homo sapiens) (UniProt O15111); conditions: at 1 µM
# T7 sequence (whole entry): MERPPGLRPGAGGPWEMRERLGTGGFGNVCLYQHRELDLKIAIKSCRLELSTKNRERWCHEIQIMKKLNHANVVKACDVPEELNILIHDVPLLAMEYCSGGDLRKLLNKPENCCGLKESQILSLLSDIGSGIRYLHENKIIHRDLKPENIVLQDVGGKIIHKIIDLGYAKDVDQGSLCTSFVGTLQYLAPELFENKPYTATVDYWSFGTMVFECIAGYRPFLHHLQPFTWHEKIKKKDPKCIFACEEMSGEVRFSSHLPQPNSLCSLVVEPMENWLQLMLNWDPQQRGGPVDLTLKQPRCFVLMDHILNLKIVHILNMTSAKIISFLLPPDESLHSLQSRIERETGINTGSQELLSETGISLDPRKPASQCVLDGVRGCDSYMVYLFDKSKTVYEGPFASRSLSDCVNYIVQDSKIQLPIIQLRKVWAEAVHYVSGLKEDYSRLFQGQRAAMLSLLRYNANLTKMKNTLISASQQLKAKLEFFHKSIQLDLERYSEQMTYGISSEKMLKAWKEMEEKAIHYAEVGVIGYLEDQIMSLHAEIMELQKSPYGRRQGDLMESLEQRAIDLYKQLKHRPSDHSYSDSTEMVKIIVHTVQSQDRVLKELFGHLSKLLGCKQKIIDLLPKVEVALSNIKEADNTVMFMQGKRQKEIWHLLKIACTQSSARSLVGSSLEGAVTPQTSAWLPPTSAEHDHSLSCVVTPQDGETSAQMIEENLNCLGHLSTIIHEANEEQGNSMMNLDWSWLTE
# [15] = target: T7, Inhibitor of nuclear factor kappa-B kinase subunit alpha (Homo sapiens); conditions: at 10 µM
structure (smiles),measurement,setting,value
O=C(NC(NC(=S)Nc1ccc(F)c([N+](=O)[O-])c1)C(Cl)(Cl)Cl)C(c1ccccc1)c1ccccc1 (stereo not given),residual activity,[1],92%
same,residual activity,[2],93%
same,residual activity,[3],83%
same,residual activity,[4],91%
same,residual activity,[5],92%
same,residual activity,[6],96%
same,residual activity,[7],90%
same,residual activity,[8],96%
same,residual activity,[9],74%
same,residual activity,[10],98%
same,residual activity,[11],87%
same,residual activity,[12],85%
same,residual activity,[13],85%
same,residual activity,[14],90%
same,residual activity,[15],100%

# Reference: ChEMBL document CHEMBL2218924, “A broad activity screen in support of a chemogenomic map for kinase signalling research and drug discovery” (Biochem J, 2013)
